AmpC detergent – qHTS Inhibitors of AmpC Beta-Lactamase (assay with detergent); P00811; AmpC hydrolysis of nitrocefin, absorbance 480 nm, 0.01% Triton; Potency, µM (series often up to 114 µM), for inactives: at the highest dose activity change, negative = inhibition, actives largely listed as inhibitors; actives 0.041% (n = 370,000);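 further: 0% = no-compound wells and -100% = no-enzyme wells; nearly all actives have a fitted effect of over 25% in size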
Target sequence (P00811 whole entry, looked up): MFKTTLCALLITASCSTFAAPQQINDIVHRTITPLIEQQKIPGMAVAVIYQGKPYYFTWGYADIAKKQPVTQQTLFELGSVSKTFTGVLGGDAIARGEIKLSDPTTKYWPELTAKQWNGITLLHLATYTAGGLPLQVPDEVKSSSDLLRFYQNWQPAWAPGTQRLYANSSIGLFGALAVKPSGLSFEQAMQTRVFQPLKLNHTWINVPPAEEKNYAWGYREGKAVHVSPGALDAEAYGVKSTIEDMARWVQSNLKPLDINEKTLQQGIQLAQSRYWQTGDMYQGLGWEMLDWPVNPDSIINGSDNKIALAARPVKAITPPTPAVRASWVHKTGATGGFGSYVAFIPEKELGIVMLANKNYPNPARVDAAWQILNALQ
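AmpC (5.3 nM in the dispensed reagent) in 20 mM phosphate pH 7.0 with 0.01% (detergent screen) or 0.0001% Triton X-100 was preincubated with compounds for 15 min at room temperature. Nitrocefin was then added from an 800 uM solution, and hydrolysis was followed at 480 nm.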
Pf growth 96h – Primary qHTS for delayed death inhibitors of the malarial parasite plastid, 96 hour incubation; P. falciparum luciferase reporter growth, 96 h; Potency, µM (titrated, usually from 28.7 µM), inactives show top-dose activity change, negative = inhibition, most hits filed as inhibitors; actives 6.9% (n = 320,000)
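Two parasite generations (96 h, 37 C, 5% CO2) of compound exposure in infected erythrocytes (0.05% parasitemia, 2% hematocrit). Luciferase-reporter P. falciparum; decreased luminescence indicates inhibited growth, aimed at apicoplast-acting delayed death.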
AmpC no deterg – qHTS Inhibitors of AmpC Beta-Lactamase (assay without detergent); P00811; AmpC nitrocefin hydrolysis, absorbance 480 nm, 0.0001% Triton; Potency, µM (top dose mostly 57.1 µM), for the others: at the top dose activity change, negative = inhibition, usual class: inhibitors; actives 0.52% (n = 330,000);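 further: plate controls were no compound for no effect and no enzyme for full effect; nearly all actives have a fitted effect of over 20% in size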
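AmpC (5.3 nM in the dispensed reagent) in 20 mM phosphate pH 7.0 with 0.01% (detergent screen) or 0.0001% Triton X-100 was preincubated with compounds for 15 min at room temperature. Nitrocefin was then added from an 800 uM solution, and hydrolysis was followed at 480 nm.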
AMA1-RON2 inh – qHTS for Inhibitors of AMA1-RON; Towards Development of Antimalarial Drug Lead: Primary Screen; Potency, µM (titrated, usually from 58.2 µM), for inactives: top-dose activity change, negative = inhibition, actives largely listed as inhibitors; Plasmodium falciparum AMA1 (3D7) - RON2 peptide interaction; AlphaScreen AMA1-biotinylated RON2 peptide binding; actives 0.2% (n = 360,000);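 further: 0% = vehicle wells and -100% = peptide control; nearly all actives have a fitted effect of over 45% in size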
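AMA1 (3D7) with his tag at 25 nM final met compounds first, then biotinylated RON2 peptide at 25 nM; detection used donor plus acceptor beads, 10 µg/mL apiece, read by AlphaScreen after 30 min at room temperature.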
HCV inh – qHTS Assay for Inhibitors of Hepatitis C Virus (HCV); Huh7.5.1 HCVcc-Cre infection, luciferase reporter, 44 h; actives 3.4% (n = 340,000); Potency, µM (highest dose often 41.8 µM), for inactives: at the highest dose activity change, negative = inhibition, hits mostly inhibitors
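A cell-based infection assay in which seeded cells (1,000 per well) receive test compound after 4 h, are inoculated with HCVcc-Cre at approximately 0.5 moi, and are incubated 44 h before luminescence detection.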
Pf growth 48h – Primary qHTS for delayed death inhibitors of the malarial parasite plastid, 48 hour incubation | P. falciparum luciferase growth in erythrocytes, 48 h | Potency, µM (highest dose often 28.7 µM), inactives show at the top dose activity change, negative = inhibition, most hits filed as inhibitors | actives 5.9% (n = 310,000)
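Luciferase-expressing parasites in RBCs, 2% Hct / 0.1% parasitemia final; RPMI 1640 + 0.5% Albumax; 37 C, 5% CO2, one generation; luminescence read-out, lower signal = inhibition.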
The depositor's hits bear a star; ? = inconclusive; . = not tested or not shown; [ ] = another dose, or the depositor's remark. Only some compounds are listed: those with a hit (about 11% of all), similar ones and a draw of the others. The call rests on the fitted dose curve; in most records, active means well fitted curve in the direction sought with a large enough effect; inconclusive means small, poorly fitted or top-dose-only effect, or another doubt; inactive means no such curve, though single readings can be large; an effect the other way counts as inactive or inconclusive. Unless noted, on the % scale 0 is the no-effect control and ±100 the full control effect; potency means the concentration at half of the fitted maximal effect.

SMILES | AmpC detergent | Pf growth 96h | AmpC no deterg | AMA1-RON2 inh | HCV inh | Pf growth 48h
C/C(=N\OCC(=O)N/N=C/c1ccc(C)cc1O)c1cccs1 | -1% | 108% | -24% | 80% | 10µM* | 8%
COc1cccc(CN(C(=O)COc2ccc(Cl)c(C)c2)C2CCS(=O)(=O)C2)c1 (stereo not drawn) | 13% | . | . | . | . | .
C=CCN1C(=O)CSC1=Nc1ccc(C(=O)O)cc1 | ? | ? | -6% | -7% | 3% | 43%
CCC(Cn1nnc2ccccc2c1=O)NC(=O)Nc1cc(OC)cc(OC)c1 (stereo not drawn) | 21% | . | . | . | . | .
COc1ccc(OC)c(-c2csc(NC(=O)Cc3ccc(OC)c(OC)c3)n2)c1 | 0% | -19% | 48% | ? | ? | -8%
O=C(O)c1cccc(NC(=O)c2ccc(S(=O)(=O)c3ccccc3)cc2)c1 | -9% | 12µM* | -11% | 0% | 10% | 46%
O=C(O)c1nc(-c2ccccc2)n(-c2ccccc2)n1 | ? | 41% | -15% | -2%[11.6 µM] | 5% | -8%
COc1cccc(C2C(C(C)=O)=C(C)Nc3ncnn32)c1 (stereo not drawn) | -4% | 79% | -12% | 1% | 27% | -2%
CC[C@H](C)[C@@H](C(=O)NCCCCCCCCCCC(=O)N1CCN(C(=O)OC(C)(C)C)CC1)n1cc(CCCCCNC(=O)OC(C)(C)C)nn1 | ? | 1µM* | 93% | -2% | ? | 1.5µM*
O=[N+]([O-])c1cc(S(=O)(=O)c2ccc(N3CCCCC3)c([N+](=O)[O-])c2)ccc1N1CCCCC1 | 2% | -8% | 10µM* | -20% | ? | 1%
COC(=O)C1=C(C)N(C)C(C)=C(C(=O)OC)C1c1ccc(F)c(Br)c1 | -16% | -11% | 17% | -8% | -14% | 9.3µM*
CC(=O)c1ccc(NC(=O)CN2C(=O)CCc3cc(S(=O)(=O)N4CCC(C)CC4)ccc32)cc1 | -11% | . | . | . | . | .
COC(=O)c1cc(-c2cc(OC)ccc2OC)nc2c1c(=O)n(C)c(=O)n2Cc1ccccc1 | -8% | 2.1µM* | -15% | 1% | -9% | ?
C1=C(CCNc2ncnc3c2[nH]c2ccccc23)CCCC1 | ? | 0.26µM* | -30% | -5% | 1.1µM* | ?
OCC1(CCc2ccccc2)CCN(Cc2cc(Cl)ccc2O)CC1 | -3% | -24% | 75% | 9% | 3% | -26%
O=C(NCCc1csc(-c2ccccc2)n1)c1ccco1 | 9% | 21% | -13% | 2% | -30% | ?
COCCNCCCCOc1ccccc1-c1ccccc1 | -2% | 35% | 13% | ? | ? | ?
COCCNC(=O)C(=O)Nc1cc2c3c(c1)C(C)C(=O)N3CCC2 (stereo not drawn) | -8% | 104% | 0% | -2% | 14% | 34%
CC1CCCCC1NC(=O)NC(=O)CCl (stereo not drawn) | 20% | ? | 1% | 0% | ? | 8.3µM*
COc1ccc(C(=O)CN2C(=O)NC3(CCCc4ccccc43)C2=O)cc1OC (stereo not drawn) | -1% | 1.3µM* | -19% | 20% | -3% | 8.3µM*
O=C(O)C1SCCN1S(=O)(=O)c1ccc(N=NN2CCOCC2)cc1 (stereo not drawn) | 4% | 1.9µM* | -15% | 0% | 7% | 21%
CN(Cc1ccc(F)cc1)C(=O)c1cccc(S(=O)(=O)N2CCN(Cc3ccccc3)CC2)c1 | 1% | ? | 161% | -26% | ? | -5%
CCc1ccc(NC(=O)CC2C(=O)N(c3cccc(C)c3)C(=O)N2Cc2cccs2)cc1 (stereo not drawn) | -2% | . | . | . | . | .
C[C@]12CCC(=O)C=C1CC[C@@H]1[C@@H]2[C@@H](O)C[C@@]2(C)[C@H]1CC[C@]2(O)C(=O)COP(=O)(O)O | . | 7.6µM* | . | . | . | 5%
Cc1cc(N2CCN(c3ccccc3)CC2)nc(-n2nc(C)cc2C)n1 | ? | -29% | 95% | 0% | . | 3.7µM*

Screening results deposited in PubChem by National Center for Advancing Translational Sciences (NCATS).
